An excerpt weighted towards active compounds, which were near 2.8% of everything screened.
Pol kappa inh – DNA polymerase kappa (human) inhibition | 400,000 tested, 0.53% active | purified Pol kappa, fluorescent DNA synthesis assay, 10 min | Q9UBT6 | Potency, µM (series often up to 107 µM), without a hit: at the top dose activity, negative = inhibition, usual class: inhibitors; also: potency is read from the fitted curve at half-maximal effect; % is scaled to controls: 0 for no effect and ±100 for the full control effect
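Activity was followed as the change in fluorescence between reads at 0 and 10 min after starting the reaction with 50 nM substrate. Beforehand, 10 nM polymerase had been preincubated with compound for 15 min at room temperature.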
POLH inh – inhibitors of human DNA polymerase eta. Q9Y253. recombinant Pol eta, fluorescent DNA replication assay. Potency, µM (doses to about 114 µM), inactives show top-dose activity change, negative = inhibition, most hits filed as inhibitors. 390,000 tested, 1.2% active. AID 588591; also: potency is read from the fitted curve at half-maximal effect; % is scaled to controls: 0 for no effect and ±100 for the full control effect
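Pol eta at 10 nM preincubated with compounds 15 min at room temperature; reaction started with fluorescent substrate (50 nM final) and read kinetically at 0 and 10 min.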
POLB inh – inhibitors of human DNA polymerase beta | Pol beta primer extension/strand displacement, fluorescence kinetic | P06746 | 340,000 tested, 1.3% active | Potency, µM (titrated, usually from 114 µM), for the others: at the highest dose activity change, negative = inhibition, usual class: inhibitors; also: potency is read from the fitted curve at half-maximal effect; % is scaled to controls: 0 for no effect and ±100 for the full control effect
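Kinetic readout of DNA synthesis with strand displacement by Pol beta. Compound and 10 nM enzyme sit 15 min at room temperature; 50 nM substrate starts the reaction, read immediately and at 10 min.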
WRN inhibitor – inhibitors of human WRN helicase | Q14191 | WRN helicase unwinding, fluorescent forked duplex, kinetic | Potency, µM (doses to about 114 µM), for the others: at the top dose activity change, negative = inhibition, most hits filed as inhibitors | 360,000 tested, 0.46% active | AID 651768; also: potency is read from the fitted curve at half-maximal effect; % is scaled to controls: 0 for no effect and ±100 for the full control effect; nearly all actives have a fitted effect of over 55% in size
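Kinetic fluorescence helicase assay: unwinding of a quenched forked DNA duplex (100 nM final) with 2 mM ATP final raises red fluorescence (525/598 nm). Compounds sat 15 min at room temperature with 20 nM WRN beforehand.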
Pol iota inh – blocks human DNA polymerase iota activity; Pol iota fluorescent replication assay, 10 min; Potency, µM (titrated, usually from 115 µM), inactives show at the top dose activity, negative = inhibition, actives largely listed as inhibitors; 390,000 tested, 1% active; AID 588590; also: potency is read from the fitted curve at half-maximal effect
Target sequence (Q9UNA4 whole entry, looked up): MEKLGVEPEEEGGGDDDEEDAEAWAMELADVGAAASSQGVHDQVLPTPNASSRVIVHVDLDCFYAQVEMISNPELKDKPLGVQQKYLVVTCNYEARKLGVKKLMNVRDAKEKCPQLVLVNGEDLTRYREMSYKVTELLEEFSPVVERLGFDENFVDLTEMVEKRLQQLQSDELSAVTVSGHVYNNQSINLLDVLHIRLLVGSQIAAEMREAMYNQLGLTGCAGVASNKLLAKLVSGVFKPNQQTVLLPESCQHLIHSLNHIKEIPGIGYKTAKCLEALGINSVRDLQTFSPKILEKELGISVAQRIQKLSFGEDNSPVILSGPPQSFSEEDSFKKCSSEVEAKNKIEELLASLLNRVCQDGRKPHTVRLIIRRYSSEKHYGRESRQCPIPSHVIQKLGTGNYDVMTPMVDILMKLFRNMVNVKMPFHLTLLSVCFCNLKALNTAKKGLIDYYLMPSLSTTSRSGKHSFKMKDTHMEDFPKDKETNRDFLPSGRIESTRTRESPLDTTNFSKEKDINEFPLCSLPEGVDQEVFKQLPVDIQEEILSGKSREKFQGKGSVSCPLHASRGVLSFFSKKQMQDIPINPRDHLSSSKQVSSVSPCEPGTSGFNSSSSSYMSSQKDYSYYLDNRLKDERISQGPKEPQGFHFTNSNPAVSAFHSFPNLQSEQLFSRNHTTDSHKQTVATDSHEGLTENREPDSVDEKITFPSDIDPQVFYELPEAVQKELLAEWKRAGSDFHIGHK
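Pol iota at 10 nM preincubated 15 min with compounds at room temperature; reaction started with fluorescent substrate, 50 nM final. Fluorescence read kinetically at 0 and 10 min; buffer-only wells as negative control.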
PI5P4Ka inh – blocks human PI5P4K alpha kinase activity; PI5P4Kalpha enzyme, ADP-Glo luminescence, 60 min; active compounds read low; 330,000 tested, 1.2% active; max response, %; AID 652105; active = max response of -50% or lower; inconclusive = between -30% and -50%; inactive = -30% or higher; also: value at the top dose of about 77 µM; % is scaled to controls: 0 for no effect and ±100 for the full control effect
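Controls without substrate or without enzyme flank wells where PI5P4Kalpha converts substrate using 5 microM ATP (final). Incubation lasts 60 minutes at room temperature; ADP formed is read by ADP-Glo luminescence.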
An asterisk follows results filed as active; ? = inconclusive; . = not tested or not shown; ! = not active in a repeat; [ ] = another dose, or the depositor's remark. Unless noted, calls follow the shape of the dose curve; as a rule, active = well fitted curve in the direction sought with a large enough effect; inconclusive = small, poorly fitted or top-dose-only effect, or another doubt; inactive = no such curve, though single readings can be large; an effect the other way counts as inactive or inconclusive.

SMILES	Pol kappa inh	POLH inh	POLB inh	WRN inhibitor	Pol iota inh	PI5P4Ka inh
COC(=O)c1ccccc1NC(=O)CSc1nc2ccsc2c(=O)n1CCC(C)C	0%[60.1 µM]	10%	35%	.	8%	.
COc1ccc(CNC(=O)c2cc(-c3cccc(Cl)c3)on2)cc1	-9%	-6%	-1%	.	10%	.
COC(=O)N/N=C/c1cc(N=Nc2ccccc2)ccc1O	1%	-24%	-1%	-3%	29%	4
COc1ccccc1NC(=O)c1cc2c(n(-c3ccc(C)cc3)c1=O)CC(C)(C)CC2=O	-18%	-2%	2%	.	19%	.
COc1ccc(-n2c(O)c(/C=N/Nc3nc(C)cc(C)n3)c3ccccc3c2=O)cc1OC	?	-1%	?	-34%	104%	10
Cc1ccccc1C(=O)NC1(C(F)(F)F)C(=O)Nc2c1c(=O)[nH]c(=O)n2CCc1ccccc1 (centres undefined)	-11%[60.1 µM]	4%	13%	.	0%	.
Oc1ccc2ccccc2c1N=Nc1ccc(F)cc1	-14%	-15%	-10%	-14%	-28%	0
Cc1ccc(C)c(N2CCN(CCCNC(=O)c3ccc4nc(N5CCCCC5)sc4c3)CC2)c1	-1%	-12%	-4%	.	7%	.
O=c1cc(-c2ccccc2Cl)oc2cc(O)cc(O)c12	-5%	-10%	?	-7%	5%	0
CN(CC(=O)NCCC1=CCCCC1)S(=O)(=O)c1ccc2c(c1)c(=O)n(C)c(=O)n2C	-19%	-5%	5%	-9%	79µM*	-1
CN1CCc2cccc3c2[C@H]1Cc1ccc(O)c(O)c1-3	-6%	-1%	3%	-16%	18µM*	-56*!
NC(=S)n1[nH]c(-c2ccc([N+](=O)[O-])cc2)c(N=Nc2ccc(Cl)cc2)c1=O	?	?	?	?	20µM*	?
CCOc1ccc(C(=O)c2ccc(O)c(O)c2O)cc1	3.5µM*	.	.	.	.	.
Oc1ccc(Nc2nc(NCC3CCCO3)c3ccccc3n2)cc1 (centres undefined)	-26%	-13%	?	35µM*	-3%	-4
O=c1sc2ccccc2c(=O)n1Cc1ccccc1F	-6%	-7%	2%	-10%	23%	6
N#Cc1ccc(/C=N/NC(=S)Nc2ccc(S(=O)(=O)N3CCOCC3)cc2)cc1	-2%	-17%	-2%	-11%	23%	-13
COc1cccc(N2CC(NC(=O)C3CC3)CC2=O)c1 (centres undefined)	-6%[60.1 µM]	-1%	1%	.	19%	.
CC1=NN(c2ccc(N)cc2)C(=O)C1	?	?	-1%	45µM*	?	-23
Clc1cccc(-n2ncc3c(NCCCn4ccnc4)ncnc32)c1	-5%[60.1 µM]	-3%	3%	.	16%	.
CC(=O)Nc1ccc(C(=O)CSc2nnc(-c3ccccc3)n2-c2ccccc2)cc1	5%	-9%	10µM*	.	?	.
O=C(Cn1nnc(-c2ccc(Cl)cc2)n1)NCc1ccco1	?	-9%	?	-9%	40µM*	-24
Cc1cc(C)c2c(=O)n(CC(=O)Nc3cccc(Cl)c3C)sc2n1	-2%	7%	-9%	2%	?	-87*
Oc1ccc2c(c1)OC(c1ccc(O)c(O)c1)C(O)C2 (centres undefined)	10µM*	.	.	.	.	.
O=[N+]([O-])c1cc(CN2CCN(c3cccc(C(F)(F)F)c3)CC2)c2cccnc2c1O	-26%	-24%	18µM*	-10%	84%	-68*
CCOC(=O)c1ccc(NC(=O)C2CCN(C(=O)N3CC(C)Oc4ccc(C)cc43)CC2)cc1 (centres undefined)	-1%	-11%	-8%	.	20%	.
SMILES	Pol kappa inh	POLH inh	POLB inh	WRN inhibitor	Pol iota inh	PI5P4Ka inh
COc1ccc(OC)c(NC(=O)COC(=O)CNC(=O)c2ccc(OC)c(OC)c2)c1	-4%	-1%	12%	7%	19%	-1
O=C1c2ccccc2C(=O)c2c(NCCCN(CCO)CCO)cccc21	-18%	?	45µM*	25µM*	?	0
COc1cc([C@@H]2Oc3cc(C4Oc5cc(O)cc(O)c5C(=O)[C@H]4O)ccc3O[C@H]2CO)ccc1O (some centres undefined)	-39%	?	.	-11%	?	-52*
COc1cccc(C(=O)Nc2ccccc2C(=O)OCc2cc(=O)n3c4c(sc3n2)CCCC4)c1	-9%[60.1 µM]	?	-4%	.	30%	.
C/C(=N\NC(=O)c1ccc(O)cc1)c1ccc2c(c1)Nc1ccccc1S2	-8%	-16%	3%	-24%	26%	-77*
CCCOc1ccc(/C=c2\sc3nc(-c4ccco4)nn3c2=O)cc1OCC	?	?	?	?	22µM*	?
COc1ccc(NC(=O)COCc2cc(-c3ccco3)on2)cc1Cl	-2%	-16%	-15%	.	-12%	.
Cc1c(OCC(=O)NC(Cc2ccc(Cl)cc2)C(=O)O)ccc2c3c(c(=O)oc12)CCC3 (centres undefined)	15%	-5%	1%	4%	-1%	2
N=C1/C(=C/c2coc3ccccc3c2=O)C(=O)N=C2SC(c3ccco3)=NN12	?	3.2µM*	-112%	40µM*	?	-78*
COc1ccc(NC2CCCN(C(=O)c3cccc(C)n3)C2)cc1OC (centres undefined)	?	-2%	3%	-4%[11.6 µM]	50µM*	1
CC12CN3CC(C)(CN(C1)C3c1c[nH]c3ccccc13)C2=O (centres undefined)	-2%	-16%	2%	-18%[57.1 µM]	83%	0
O=C(Cn1c(=O)n(Cc2ccc(Cl)cc2)c(=O)c2cccnc21)Nc1ccccc1C(F)(F)F	-1%	1%	26%	.	-7%	.
Cc1nc2c(C(=O)NCCc3ccc(Cl)cc3)c[nH]n2c(=O)c1Cc1ccccc1F	-13%	?	?	.	71µM*	.
CC(=O)c1ccc(NC(=O)CSc2nnc(-c3ccco3)c(-c3ccco3)n2)cc1	14µM*	22µM*	20µM*	32µM*	?	-64*
CC(=O)Nc1cccc(NC(=S)Nc2cccc(Cl)c2C)c1	-14%	-3%	-2%	-4%	?	6
COc1ccc(S(=O)(=O)N(CC(=O)Nc2cc(Cl)ccc2C)Cc2ccccc2)cc1OC	4%	-18%	-10%	.	4%	.
O=C(O)c1ccc2c(=O)n(-c3ccccc3)c(=S)[nH]c2c1	7%	-8%	1%	2%	-2%	-12
CCc1cccc(NC(=O)c2cn3c4c(ccc(Cl)c4c2=O)OC(C)C3)c1 (centres undefined)	-3%	3%	0%	.	-14%	.
COc1ccc(-c2cc3nc(C)c(CCC(=O)NCc4ccccc4Cl)c(C)n3n2)c(OC)c1	-20%	-20%	?	.	-3%	.
Cc1cccc(NS(=O)(=O)c2ccc3c(c2)C(C)(C)C(=O)N3C)c1	-2%[60.1 µM]	-12%	-12%	.	-23%	.
CCOc1ccccc1Oc1coc2cc(OCC(=O)O)ccc2c1=O	-41%	28µM*	10µM*	4%[11.6 µM]	3%	-16
Cc1ccc(NC(=O)CCn2cnc3cc(C)c(C)cc32)cc1	13%	-16%	-6%	6%	24%	.
